Measurements: PubChem BioAssay (NCATS)
Where “and” joins values, the source holds several entries; their conditions need not be identical. Equal values may be shown once. Records with an inconclusive call do not appear. Where a call stands in place of a potency, no number is given. Calls of active or inactive are those of the source. Unless noted, calls follow the shape of the dose curve; as a rule, active = well fitted curve in the direction sought with a large enough effect; inconclusive = small, poorly fitted or top-dose-only effect, or another doubt; inactive = no such curve, though single readings can be large; an effect the other way counts as inactive or inconclusive.

Assays:
[1] = Cell Viability - SK-N-SH (AID 435; calls by dose curve; also: potency is read from the fitted curve at half-maximal effect); details: SK-N-SH neuroblastoma cell viability qHTS
Outline: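 qHTS cytotoxicity: CellTiter-Glo ATP luminescence after 40 h compound exposure of human neuroblastoma SK-N-SH cells at 37 °C. AC50 derived by Hill-equation fitting, with DMSO as basal and 100 uM tamoxifen as full inhibition.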

[2] = Cell Viability - Renal Proximal Tubule (AID 545); details: renal proximal tubule cells viability, primary cells of rat origin; activity change, negative = cytotoxicity: at 91.7 µM (top of the series);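 also: cells exposed to compound for 40 hours; nearly all actives have a fitted effect of over 40% in size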
Outline: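 Viability taken as intracellular ATP (CellTiter-Glo luminescence) after 40 hr, 37 °C compound treatment of primary proximal tubule cells from rat kidney, 1000 cells/well; Hill-equation fits of qHTS concentration-response data gave AC50.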

[3] = MultiTox-Fluor Cytotoxicity Assay - LYMP1-001 - Live Cells (AID 947); details: LYMP1-001 lymphoblastoid cells, live-cell protease fluorescence viability; series mostly up to 92.2 µM
[4] = Cell Viability - LYMP2-005 (AID 967); details: LYMP2-005 lymphoblastoid cell viability; series mostly up to 92.2 µM; also: potency is read from the fitted curve at half-maximal effect
Outline: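 LYMP2-005 human lymphoblastoid cells (2500/well) were treated with compounds for 24 h at 37 C. Intracellular ATP was then measured by CellTiter-Glo luminescence after 30 min at room temperature. AC50 values came from Hill-equation fits of qHTS concentration-response data.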

[5] = Cell Viability - LYMP2-009 (AID 968); details: LYMP2-009 lymphoblastoid cell viability; series mostly up to 92.2 µM; also: nearly all actives have a fitted effect of over 55% in size
[6] = Cell Viability - LYMP2-015 (AID 971); details: LYMP2-015 lymphoblastoid cell viability; series mostly up to 92.2 µM; also: nearly all actives have a fitted effect of over 55% in size
Outline: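 Acute toxicity was scored as a concentration-dependent drop in intracellular ATP in lymphoblastoid cells after 24 hr compound exposure in complete medium. Detection used CellTiter-Glo luciferase luminescence.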

[7] = Cell Viability - LYMP2-019 (AID 973); details: LYMP2-019 lymphoblastoid cell line viability; series mostly up to 92.2 µM; also: nearly all actives have a fitted effect of over 55% in size; also: potency is read from the fitted curve at half-maximal effect
Outline: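 Cells plated at 2500/well and allowed 5 hr at 37 C before compound addition. After 24 hr incubation, CellTiter-Glo reagent was added, plates sat 30 min at room temperature, and luminescence was recorded.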

[8] = Cell Viability - LYMP2-006 (AID 978); details: LYMP2-006 lymphoblastoid cell viability, qHTS; series mostly up to 92.2 µM; also: nearly all actives have a fitted effect of over 60% in size
Outline: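 Potency values are Hill-fit AC50s for decreases in intracellular ATP (CellTiter-Glo luminescence). LYMP2-006 lymphoblastoid cells, 2500 per well, were exposed to compound in complete culture medium for 24 hr at 37 C.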

[9] = Cell Viability - LYMP2-010 (AID 981); details: LYMP2-010 lymphoblastoid cell viability, qHTS; series mostly up to 92.2 µM; also: nearly all actives have a fitted effect of over 55% in size; also: potency is read from the fitted curve at half-maximal effect
Outline: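 Acute toxicity is scored as a concentration-dependent loss of cellular ATP in human lymphoblastoid cells after 24 hr compound exposure in complete medium. Tetraoctylammonium bromide is the positive control.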

[10] = target: Glucocorticoid receptor (Homo sapiens) (UniProt P04150); assay: qHTS assay for small molecule agonists of glucocorticoid receptor signaling (AID 588532; active = well fitted curve in the direction sought with a large enough effect in the signal ratio, with a control signal flat; the % refers to the signal ratio); details: HeLa MMTV-bla, beta-lactamase ratio, agonist, 18 h; stronger effect = higher value; percent of dexamethasone control, DMSO zero
Chain of Glucocorticoid receptor (Homo sapiens) (P04150 whole entry, looked up): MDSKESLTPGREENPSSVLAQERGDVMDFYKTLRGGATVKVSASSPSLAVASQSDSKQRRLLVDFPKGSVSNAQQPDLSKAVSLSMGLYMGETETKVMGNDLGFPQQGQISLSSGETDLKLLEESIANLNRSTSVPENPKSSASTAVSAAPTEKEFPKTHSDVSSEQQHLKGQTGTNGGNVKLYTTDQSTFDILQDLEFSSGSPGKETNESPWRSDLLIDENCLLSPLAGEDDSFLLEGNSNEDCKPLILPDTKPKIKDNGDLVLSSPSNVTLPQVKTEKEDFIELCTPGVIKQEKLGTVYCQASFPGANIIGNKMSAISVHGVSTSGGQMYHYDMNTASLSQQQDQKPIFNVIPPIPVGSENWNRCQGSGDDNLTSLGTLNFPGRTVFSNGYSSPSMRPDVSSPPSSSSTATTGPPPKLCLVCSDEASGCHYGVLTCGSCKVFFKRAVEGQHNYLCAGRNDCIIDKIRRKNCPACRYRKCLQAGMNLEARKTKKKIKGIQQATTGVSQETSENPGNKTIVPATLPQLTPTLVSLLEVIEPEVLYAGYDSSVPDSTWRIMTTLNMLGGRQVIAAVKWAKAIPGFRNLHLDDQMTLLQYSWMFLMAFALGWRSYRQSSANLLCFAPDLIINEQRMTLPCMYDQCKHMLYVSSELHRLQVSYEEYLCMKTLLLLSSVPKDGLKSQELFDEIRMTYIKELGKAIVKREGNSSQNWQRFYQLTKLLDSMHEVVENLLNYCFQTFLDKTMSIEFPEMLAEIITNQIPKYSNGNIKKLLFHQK
Outline: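 HeLa GRE-bla reporter cells; 18 h compound exposure at 37 C; 2 h CCF4 loading at room temperature; fluorescence at 460 and 530 nm; EC50 by Hill equation.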

[11] = qHTS assay for small molecule agonists of retinoid X receptor alpha signaling (AID 588544); details: HEK293T RXRa-UAS-bla, beta-lactamase reporter, 18 h; 530 nm emission
[12] = target: Thyroid hormone receptor beta (Homo sapiens) (UniProt P10828); assay: qHTS assay for small molecule agonists of thyroid hormone receptor beta signaling (AID 588545; calls by dose curve); details: TR-UAS-bla GripTite HEK 293, beta-lactamase ratio, agonist mode, 18 h; series mostly up to 76.7 µM
Chain of Thyroid hormone receptor beta (Homo sapiens) (P10828 whole entry, looked up): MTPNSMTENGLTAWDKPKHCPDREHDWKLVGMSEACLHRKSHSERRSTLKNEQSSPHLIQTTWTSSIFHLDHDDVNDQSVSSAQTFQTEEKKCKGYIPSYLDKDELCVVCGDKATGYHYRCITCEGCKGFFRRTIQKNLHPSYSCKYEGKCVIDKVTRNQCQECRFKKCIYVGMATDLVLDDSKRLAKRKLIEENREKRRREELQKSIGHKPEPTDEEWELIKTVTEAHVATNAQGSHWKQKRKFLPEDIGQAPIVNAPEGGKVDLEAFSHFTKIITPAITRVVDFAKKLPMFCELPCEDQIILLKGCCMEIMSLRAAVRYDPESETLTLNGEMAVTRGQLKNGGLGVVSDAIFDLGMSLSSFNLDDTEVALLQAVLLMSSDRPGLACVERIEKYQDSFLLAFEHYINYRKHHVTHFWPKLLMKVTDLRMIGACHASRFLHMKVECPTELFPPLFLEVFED
Outline: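 Stimulation of a TR-driven beta-lactamase reporter was quantified in GripTite HEK 293 cells. Compound series ran for 18 hrs; curves were normalized to T3 and DMSO controls and fitted to yield EC50.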

[13] = target: Thyroid hormone receptor beta (Homo sapiens) (UniProt P10828); assay: qHTS assay for small molecule antagonists of thyroid hormone receptor beta signaling (AID 588547; active = well fitted inhibition curve with a large enough effect in the signal ratio, with a control signal flat, not every such curve was filed as active; the % refers to the signal ratio;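 also: cells stimulated with 0.4 nM T3 agonist during compound exposure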); details: TR-UAS-bla HEK293, beta-lactamase ratio, antagonist mode, 18 h
Outline: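 TR-UAS-bla GripTite HEK293 cells in 2% charcoal/dextran FBS medium; compounds 0.59 nM to 92 uM with T3 at 0.4nM final, 18 h at 37 C. Beta-lactamase read by CCF4 fluorescence (460/530 nm); Hill fits gave IC50 and efficacy.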

[14] = target: Voltage-gated inwardly rectifying potassium channel KCNH2 (Homo sapiens) (UniProt Q12809); assay: qHTS Assay for Small Molecule Inhibitors of the Human hERG Channel Activity (AID 588834); details: U2OS BacMam hERG, FluxOR thallium flux fluorescence; series mostly up to 92.2 µM;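 also: top concentration of the series differs between compounds; lower thallium flux fluorescence means stronger hERG block; nearly all actives have a fitted effect of over 50% in size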
Chain of Voltage-gated inwardly rectifying potassium channel KCNH2 (Homo sapiens) (Q12809 whole entry, looked up): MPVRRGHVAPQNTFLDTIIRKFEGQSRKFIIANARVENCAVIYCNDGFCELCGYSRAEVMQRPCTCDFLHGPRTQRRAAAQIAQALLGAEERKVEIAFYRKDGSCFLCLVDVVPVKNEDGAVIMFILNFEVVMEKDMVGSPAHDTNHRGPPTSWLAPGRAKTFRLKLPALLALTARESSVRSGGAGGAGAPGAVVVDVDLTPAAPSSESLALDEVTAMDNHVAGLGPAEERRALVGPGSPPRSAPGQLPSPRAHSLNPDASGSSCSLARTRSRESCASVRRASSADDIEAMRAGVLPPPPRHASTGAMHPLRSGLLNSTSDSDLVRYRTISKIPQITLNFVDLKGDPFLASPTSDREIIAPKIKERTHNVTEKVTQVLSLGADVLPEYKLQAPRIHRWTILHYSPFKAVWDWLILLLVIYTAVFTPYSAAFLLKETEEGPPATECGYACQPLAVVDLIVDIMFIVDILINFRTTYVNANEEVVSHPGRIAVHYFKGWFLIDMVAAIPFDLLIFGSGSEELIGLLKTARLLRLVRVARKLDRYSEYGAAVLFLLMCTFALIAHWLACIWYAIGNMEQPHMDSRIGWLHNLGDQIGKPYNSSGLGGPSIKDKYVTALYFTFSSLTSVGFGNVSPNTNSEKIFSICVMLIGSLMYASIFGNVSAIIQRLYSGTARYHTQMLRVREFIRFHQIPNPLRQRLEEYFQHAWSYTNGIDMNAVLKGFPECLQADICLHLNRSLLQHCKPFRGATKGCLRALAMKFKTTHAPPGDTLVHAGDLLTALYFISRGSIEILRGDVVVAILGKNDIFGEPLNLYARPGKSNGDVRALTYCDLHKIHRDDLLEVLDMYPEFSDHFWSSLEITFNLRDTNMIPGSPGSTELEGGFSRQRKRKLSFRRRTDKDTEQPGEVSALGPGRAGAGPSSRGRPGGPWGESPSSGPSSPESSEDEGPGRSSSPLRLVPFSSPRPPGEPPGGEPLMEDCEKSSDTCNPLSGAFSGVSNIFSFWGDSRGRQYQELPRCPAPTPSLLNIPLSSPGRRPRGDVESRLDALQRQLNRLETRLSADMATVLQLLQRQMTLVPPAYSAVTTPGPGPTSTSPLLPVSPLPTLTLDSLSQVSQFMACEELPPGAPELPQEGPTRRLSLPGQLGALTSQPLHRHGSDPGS
Outline: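 Kinetic FDSS fluorescence; U2OS + hERG BacMam (~100 virus particles/cell); FluxOR Tl+ flux; ~10 min cpd; AC50 (Hill).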

[15] = qHTS assay for small molecule disruptors of the mitochondrial membrane potential - 1 hr assay (AID 651754; calls by dose curve; also: nearly all actives have a fitted effect of over 35% in size; also: potency is read from the fitted curve at half-maximal effect); details: series mostly up to 92.2 µM
Outline: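 Steps: seed HepG2 cells and let attach overnight; pin-transfer compound or vehicle; incubate 1 hr at 37C; add Mito-MPS dye for 30 min; read two-channel fluorescence for monomer and aggregate forms.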

[16] = qHTS assay for small molecule disruptors of the mitochondrial membrane potential - 5 hr assay (AID 651755; calls by dose curve; also: nearly all actives have a fitted effect of over 40% in size; also: potency is read from the fitted curve at half-maximal effect); details: JC-1-type ratio dye; series mostly up to 92.2 µM
Outline: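 HepG2 cells (2,000/well), attached overnight, exposed to compound 5 hr at 37C, then Mito-MPS dye 30 min. Fluorescence read for monomers (490/535 nm) and aggregates (540/590 nm).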

[17] = qHTS assay for small molecule antagonists of the retinoid-related orphan receptor gamma (ROR-gamma) signaling pathway - cell viability counter screen (AID 720652; active = well fitted curve in the direction sought with a large enough effect in the repeat runs; an effect the other way counts as inactive or inconclusive;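 also: CHO reporter cells with doxycycline-induced ROR-gamma expression; compound exposure lasted 16 hr before ATP read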); details: RORgamma reporter cell line viability counter screen; series mostly up to 92.2 µM
Outline: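 Cytotoxicity is quantified via intracellular ATP (CellTiter-Glo luminescence) in doxycycline-induced CHO ROR response element-luciferase reporter cells treated with compound for 16 hr at 37 C, 5% CO2.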

[18] = target: Nuclear receptor subfamily 1 group I member 2 (Rattus norvegicus) (UniProt Q9R1A7); assay: qHTS assay for small molecule activators of the rat pregnane X receptor (rPXR) signaling pathway (AID 651751; call rule not given here); details: rPXR reporter cells, luciferase (One-Glo), 24 h
Chain of Nuclear receptor subfamily 1 group I member 2 (Rattus norvegicus) (Q9R1A7 whole entry, looked up): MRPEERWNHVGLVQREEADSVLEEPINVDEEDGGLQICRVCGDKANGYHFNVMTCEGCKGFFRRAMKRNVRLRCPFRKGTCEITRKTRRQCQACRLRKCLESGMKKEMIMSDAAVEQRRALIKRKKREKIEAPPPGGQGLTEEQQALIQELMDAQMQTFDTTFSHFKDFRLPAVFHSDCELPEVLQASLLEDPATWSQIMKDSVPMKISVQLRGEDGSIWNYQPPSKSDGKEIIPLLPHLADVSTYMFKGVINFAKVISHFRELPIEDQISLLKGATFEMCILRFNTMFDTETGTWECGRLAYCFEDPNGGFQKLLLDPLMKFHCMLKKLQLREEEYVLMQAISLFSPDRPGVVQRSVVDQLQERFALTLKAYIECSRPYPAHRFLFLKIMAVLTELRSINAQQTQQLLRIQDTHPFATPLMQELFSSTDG

[19] = Cell Viability - Hek293 (AID 427;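 active = compounds whose dose-response curve shows a full or clear partial loss of cell viability, called from curve shape rather than a numeric limit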;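 also: potency is read from the fitted curve at half-maximal effect; cells exposed to compound for 40 hours at 37 °C before reading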); details: qHTS
Outline: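 qHTS, human embryonic kidney (adenovirus-transformed) cells; 40 hr cpd, 37 °C; CellTiter-Glo ATP luminescence. Norm: DMSO = 0, 100 uM tamoxifen = 100% inhibition. Hill-fit AC50.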

[20] = MultiTox-Fluor Cytotoxicity Assay - LYMP1-002 - Dead Cells (AID 960); details: LYMP1-002 lymphoblastoid cells, dead-cell protease fluorescence; series mostly up to 46.1 µM; also: nearly all actives have a fitted effect of over 60% in size; also: potency is read from the fitted curve at half-maximal effect
Outline: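 Acute cytotoxicity in a human lymphoblastoid line is scored as rising dead-cell protease signal after 16 hr exposure at 37 C, measured fluorometrically (485/520).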

Row | Compound | Potency [1] | Potency [2] | Potency [3] | Potency [4] | Potency [5] | Potency [6] | Potency [7] | Potency [8] | Potency [9] | activation [10] | max response [11] | Potency [12] | activity change % (negative = inhibition) [13] | Potency [14] | Potency [15] | Potency [16] | Potency [17] | max response [18] | Potency [19] | Potency [20]
1 | CCCCC(CC)COP(=O)(OCC(CC)CCCC)OCC(CC)CCCC (configuration not stated) | > 92 µM (inactive) | inactive | inactive | inactive | inactive | inactive | inactive | inactive | inactive | -3.34% (inactive) | -2.54% | inactive | -23.6% (inactive) | inactive | inactive | inactive | inactive | 1.51% (inactive) | – | –
2 | Cc1ccc(O)c(N)c1 | – | inactive | inactive | 50.1 µM (active) | – | – | 39.8 µM (active) | – | 39.8 µM (active) | 4.97% (inactive) | 23.6% | inactive | -10.8% (inactive) | inactive | 29.8 µM (active) | 33.5 µM (active) | inactive | 12.1% (inactive) | > 92 µM (inactive) | inactive
3 | O=[N+]([O-])c1cc(Cl)c(Cl)c(Cl)c1Cl | – | inactive | – | inactive | – | – | – | – | – | 0.473% (inactive) | – | inactive | 1.99% (inactive) | inactive | inactive | inactive | – | 0.233% (inactive) | – | 25.1 µM (active)
4 | Nc1ccc2c(c1)C(=O)c1ccccc1C2=O | – | – | inactive | inactive | – | – | – | inactive | – | -3.44% (inactive) and 1.5% (inactive) | 6.46% and 2.42% | inactive | -15.9% (inactive) | inactive | 1.33 µM (active) | 1.5 µM (active) | inactive | – | > 92 µM (inactive) | inactive
